Compounds without any hit were thinned out: in the full panel of roughly 79,000, 15% have a hit. Unmarked numbers belong to inactive results. Active and inactive are the calls of the source. No stated cut-off is given here; in the data, active means growth inhibition above about 70%; inactive means the rest.

Test [1] in a line: NCI Yeast Anticancer Drug Screen. Data for the rad50 strain (AID 155).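 Further: 0% = growth of vehicle-only cultures of the same strain.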 The settings on record: S. cerevisiae rad50 strain growth inhibition, hits give high values. The procedure, abridged:
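Readout: growth inhibition relative to vehicle-treated cultures. Compound exposure was carried out in a genetically defined yeast strain deficient in DNA damage repair.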

Test [2] in a line: NCI Yeast Anticancer Drug Screen. Data for the mec2-1 strain (AID 157). The settings on record: S. cerevisiae mec2-1 strain, hits give high values. The gist of the method:
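Using mec2-1 yeast: add compound, measure growth, express inhibition versus vehicle-treated cultures.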

A short description of test [3]: NCI Yeast Anticancer Drug Screen. Data for the sgs1 mgt1 strain (AID 161).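 Further: 0% = growth of cultures given vehicle only.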 The settings on record: S. cerevisiae sgs1 mgt1 strain, hits give high values. The gist of the method: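 Percent growth inhibition was derived by comparing compound-exposed mutant yeast with vehicle-exposed cultures. The strain carries alterations in DNA damage repair.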
A short description of test [4]: NCI Yeast Anticancer Drug Screen. Data for the cln2 rad14 strain (AID 165).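 Further: 0% = growth equal to vehicle treated cultures.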 The note with it: S. cerevisiae cln2 rad14 strain, hits give high values. The procedure, abridged: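 Yeast strain cln2 rad14, bearing defects in cell cycle control and DNA repair, serves as the test system; values reflect growth inhibition compared with vehicle.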
The nature of test [5]: NCI Yeast Anticancer Drug Screen. Data for the bub3 strain (AID 167). The settings on record: S. cerevisiae bub3 mutant strain, hits give high values. The procedure, abridged: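 Readout: yeast growth inhibition, expressed relative to vehicle-only wells. The test organism is a mutant strain from a panel with lesions in DNA repair or checkpoint genes.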
A short description of test [6]: NCI Yeast Anticancer Drug Screen. Data for the mlh1 rad18 strain (AID 175). The settings on record: S. cerevisiae mlh1 rad18 strain growth inhibition, hits give high values. The gist of the method:
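Steps: expose repair-defective yeast to compound; measure growth; express inhibition against vehicle-treated controls.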

Setting [7] is: at 5.0 µM (retest, dose inferred, filed as 0.5).
[8] abbreviates: at 50.0 µM (retest, dose inferred, filed as 5.0).

`CC(C)=CCc1c2c(c(O)c3c(=O)c(-c4ccc(O)cc4O)coc13)C=CC(C)(C)O2`: the growth inhibition in test [1] (setting [7]) was -20%; in test [1] (setting [8]) it was 95% (active); in test [1] (at 50.0 µM), 83.2% (active); in test [2] (setting [7]), -13%; in test [2] (setting [8]), 97% (active); in test [2] (at 50.0 µM) it was 86% (active). For the same compound, the growth inhibition in test [3] (setting [7]) was -11%; in test [3] (setting [8]), 95% (active); in test [3] (at 50.0 µM), 85.9% (active); in test [4] (setting [7]), 15%; in test [4] (setting [8]), 97% (active); in test [4] (at 50.0 µM), 83.2% (active). The growth inhibition is 26% in test [5] (setting [7]); 96% (active) in test [5] (setting [8]); 81.2% (active) in test [5] (at 50.0 µM); 7% in test [6] (setting [7]); 95% (active) in test [6] (setting [8]); 84.7% (active) in test [6] (at 50.0 µM).

For `O=C(OC1C2CCC2C2CC21)c1cc([N+](=O)[O-])cc([N+](=O)[O-])c1` (configuration not stated), the growth inhibition in test [1] (setting [7]) is -9%; in test [1] (setting [8]), 97% (active); in test [1] (at 50.0 µM), 10.9%; in test [2] (setting [7]) it was 4%; in test [2] (setting [8]), 99% (active); in test [2] (at 50.0 µM), 98.1% (active). The growth inhibition in test [3] (setting [7]) was 32%; in test [3] (setting [8]) it was 99% (active); in test [3] (at 50.0 µM), 13%; in test [4] (setting [7]), 3%; in test [4] (setting [8]), 98% (active); in test [4] (at 50.0 µM) it was 97.8% (active). Moreover, the growth inhibition is 6% in test [5] (setting [7]); 98% (active) in test [5] (setting [8]); 62.2% in test [5] (at 50.0 µM); 42% in test [6] (setting [7]); 99% (active) in test [6] (setting [8]); 58.9% in test [6] (at 50.0 µM).

With `COc1cc(CNc2nc3ccccc3nc2-c2cccs2)cc(OC)c1OC`, the growth inhibition in test [1] (setting [7]) is 5%; in test [1] (setting [8]) it was 12%; in test [1] (at 50.0 µM), 10%; in test [2] (setting [7]), -13%; in test [2] (setting [8]) it was -22%; in test [2] (at 50.0 µM), 0.65%. For the same compound, the growth inhibition in test [3] (setting [7]) is -1%; in test [3] (setting [8]) it was 20%; in test [3] (at 50.0 µM) it was 19.6%; in test [4] (setting [7]), -12%; in test [4] (setting [8]), 9%; in test [4] (at 50.0 µM), 60%. In addition, the growth inhibition in test [5] (setting [7]) was -12%; in test [5] (setting [8]), -8%; in test [5] (at 50.0 µM) it was 30%; in test [6] (setting [7]) it was -17%; in test [6] (setting [8]) it was 17%; in test [6] (at 50.0 µM) it was 55.3%.

For the compound `CC[n+]1c(/C=C/c2ccc(N(C)C)cc2)ccc2ccccc21`, the growth inhibition in test [1] (setting [7]) was -5%; in test [1] (setting [8]) it was 99% (active); in test [1] (at 50.0 µM), 99% (active); in test [2] (setting [7]), 23%; in test [2] (setting [8]), 99% (active); in test [2] (at 50.0 µM), 99.2% (active). The growth inhibition was -2% in test [3] (setting [7]); 99% (active) in test [3] (setting [8]); 98% (active) in test [3] (at 50.0 µM); -5% in test [4] (setting [7]); 98% (active) in test [4] (setting [8]); 99% (active) in test [4] (at 50.0 µM). Further, the growth inhibition in test [5] (setting [7]) was 1%; in test [5] (setting [8]), 99% (active); in test [5] (at 50.0 µM), 98.8% (active); in test [6] (setting [7]), 13%; in test [6] (setting [8]) it was 99% (active); in test [6] (at 50.0 µM) it was 98.5% (active).

`CN(CCC(=O)/C(=C\c1ccc(Cl)cc1)c1ccccc1)Cc1ccccc1`: the growth inhibition is 98% (active) in test [1] (setting [7]); 98% (active) in test [1] (setting [8]); 62.9% in test [1] (at 50.0 µM); 100% (active) in test [2] (setting [7]); 99% (active) in test [2] (setting [8]); 99% (active) in test [2] (at 50.0 µM). Besides, the growth inhibition in test [3] (setting [7]) was 99% (active); in test [3] (setting [8]) it was 99% (active); in test [3] (at 50.0 µM) it was 98.2% (active); in test [4] (setting [7]) it was 98% (active); in test [4] (setting [8]), 98% (active); in test [4] (at 50.0 µM), 98.5% (active). Moreover, the growth inhibition was 97% (active) in test [5] (setting [7]); 99% (active) in test [5] (setting [8]); 97.6% (active) in test [5] (at 50.0 µM); 99% (active) in test [6] (setting [7]); 99% (active) in test [6] (setting [8]); 98.5% (active) in test [6] (at 50.0 µM).

As to `O=C(/C=C/c1cccnc1)c1cc(Cl)ccc1O`, the growth inhibition in test [1] (setting [7]) was 3%; in test [1] (setting [8]), 61%; in test [1] (at 50.0 µM), 86.9% (active); in test [2] (setting [7]), 3%; in test [2] (setting [8]), 40%; in test [2] (at 50.0 µM), 23.9%. Moreover, the growth inhibition in test [3] (setting [7]) is -3%; in test [3] (setting [8]), 22%; in test [3] (at 50.0 µM) it was 56.9%; in test [4] (setting [7]) it was 1%; in test [4] (setting [8]), 24%; in test [4] (at 50.0 µM), 26.6%. Moreover, the growth inhibition in test [5] (setting [7]) is 1%; in test [5] (setting [8]), 71% (active); in test [5] (at 50.0 µM) it was 5.2%; in test [6] (setting [7]), 5%; in test [6] (setting [8]), 48%; in test [6] (at 50.0 µM), 42.5%.

With `CNC1c2ccccc2C(=O)c2cc3c(cc21)OCCOCCOCCOCCO3` (configuration not stated), the growth inhibition was -10% in test [1] (setting [7]); 7% in test [1] (setting [8]); 11.8% in test [1] (at 50.0 µM); -4% in test [2] (setting [7]); -12% in test [2] (setting [8]); 8.1% in test [2] (at 50.0 µM). The growth inhibition is -10% in test [3] (setting [7]); -12% in test [3] (setting [8]); 12.1% in test [3] (at 50.0 µM); -25% in test [4] (setting [7]); -12% in test [4] (setting [8]); 40.8% in test [4] (at 50.0 µM). The growth inhibition in test [5] (setting [7]) was -13%; in test [5] (setting [8]) it was -2%; in test [5] (at 50.0 µM) it was 20.8%; in test [6] (setting [7]), -6%; in test [6] (setting [8]) it was 1%; in test [6] (at 50.0 µM), 27.2%.

For the compound `O=C1c2ccccc2SCC12OC2c1ccc(Cl)cc1` (configuration not stated), the growth inhibition is 9% in test [1] (setting [7]); 85% (active) in test [1] (setting [8]); 95% (active) in test [1] (at 50.0 µM); 4% in test [2] (setting [7]); 88% (active) in test [2] (setting [8]); 93.5% (active) in test [2] (at 50.0 µM). The growth inhibition in test [3] (setting [7]) was 16%; in test [3] (setting [8]), 92% (active); in test [3] (at 50.0 µM), 95.5% (active); in test [4] (setting [7]), 1%; in test [4] (setting [8]), 87% (active); in test [4] (at 50.0 µM), 92% (active). Further, the growth inhibition was 21% in test [5] (setting [7]); 91% (active) in test [5] (setting [8]); 94.9% (active) in test [5] (at 50.0 µM); 12% in test [6] (setting [7]); 91% (active) in test [6] (setting [8]); 95.1% (active) in test [6] (at 50.0 µM).

As to `NNC(=O)N/N=C(\CC1(O)C(=O)Nc2c(Cl)ccc(Cl)c21)c1ccc(F)cc1` (configuration not stated), the growth inhibition was 79% (active) in test [1] (setting [7]); 91% (active) in test [1] (setting [8]); 56.4% in test [1] (at 50.0 µM); 50% in test [2] (setting [7]); 80% (active) in test [2] (setting [8]); 39.5% in test [2] (at 50.0 µM). Besides, the growth inhibition is 72% (active) in test [3] (setting [7]); 85% (active) in test [3] (setting [8]); 37.4% in test [3] (at 50.0 µM); 64% in test [4] (setting [7]); 74% (active) in test [4] (setting [8]); 2.75% in test [4] (at 50.0 µM). Besides, the growth inhibition in test [5] (setting [7]) was 70% (active); in test [5] (setting [8]) it was 80% (active); in test [5] (at 50.0 µM) it was 21.9%; in test [6] (setting [7]) it was 57%; in test [6] (setting [8]), 73% (active); in test [6] (at 50.0 µM), 50.3%.

These data come from PubChem BioAssay (NCI).
